According to the supplement of paper PMC6555819:

Tests used:
Assay in all cases: PBM binding z-score (relative to random genomic background probes); higher = stronger binding; sequences stand for … in GC…GCGATTGACAGCGTAGAATGAAGG
[1] = tested on: FXR:RXRa (NR concentration 270 nM, RXRa partner concentration 90 nM)
In short: (§1)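 Regression normalization was applied to scanned fluorescence from custom Agilent 4×180K protein-binding microarrays. Before scanning, arrays were incubated 1 h with ligand-free nuclear receptor dimers, and binding was detected with antibodies against each partner (one per run). Binding z-scores use the random background probes as reference.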

[2] = tested on: LXRa:RXRa (NR concentration 270 nM, RXRa partner concentration 90 nM)
In short: as §1

[3] = tested on: LXRa homodimer (NR concentration 270 nM)
In short: as §1

[4] = tested on: LXRb:RXRa (NR concentration 270 nM, RXRa partner concentration 90 nM)
In short: as §1

[5] = tested on: LXRb homodimer (NR concentration 270 nM)
In short: as §1

[6] = tested on: PPARa:RXRa (NR concentration 270 nM, RXRa partner concentration 90 nM)
In short: as §1

[7] = tested on: PPARg:RXRa (NR concentration 180 nM, RXRa partner concentration 90 nM)
In short: as §1

[8] = tested on: PPARg:RXRa 270nM:90nM, anti-RXR (NR concentration 270 nM, RXRa partner concentration 90 nM)
In short: as §1

[9] = tested on: PPARg:RXRa 30nM:10nM, anti-RXR (NR concentration 30 nM, RXRa partner concentration 10 nM)
In short: as §1

[10] = tested on: PPARg:RXRa 90nM:30nM, anti-RXR (NR concentration 90 nM, RXRa partner concentration 30 nM)
In short: as §1

[11] = tested on: PPARg:RXRa DBDmut IVT, anti-RXR (DBD mutation: RXRa K156A/R161A, NR concentration 270 nM, RXRa partner concentration 90 nM)
In short: as §1

[12] = tested on: PPARg:RXRa IVT, anti-PPARg (NR concentration 270 nM, RXRa partner concentration 90 nM)
In short: as §1

[13] = tested on: PPARg DBDmut:RXRa IVT, anti-PPARg (DBD mutation: PPARg1 K132A/R137A, NR concentration 270 nM, RXRa partner concentration 90 nM)
In short: as §1

[14] = tested on: PPARg DBDmut IVT, anti-PPARg (DBD mutation: PPARg1 K132A/R137A, NR concentration 270 nM)
In short: as §1

[15] = tested on: PPARg homodimer (NR concentration 180 nM)
In short: as §1

[16] = tested on: PXR:RXRa (NR concentration 270 nM, RXRa partner concentration 90 nM)
In short: as §1

[17] = tested on: PXR homodimer (NR concentration 270 nM)
In short: as §1

[18] = tested on: RARa:RXR (NR concentration 270 nM, RXRa partner concentration 90 nM)
In short: as §1

[19] = tested on: RARa homodimer (NR concentration 270 nM)
In short: as §1

[20] = tested on: RARb:RXRa (NR concentration 270 nM, RXRa partner concentration 90 nM)
In short: as §1

Sequence | PBM binding z-score [1] | PBM binding z-score [2] | PBM binding z-score [3] | PBM binding z-score [4] | PBM binding z-score [5] | PBM binding z-score [6] | PBM binding z-score [7] | PBM binding z-score [8] | PBM binding z-score [9] | PBM binding z-score [10] | PBM binding z-score [11] | PBM binding z-score [12] | PBM binding z-score [13] | PBM binding z-score [14] | PBM binding z-score [15] | PBM binding z-score [16] | PBM binding z-score [17] | PBM binding z-score [18] | PBM binding z-score [19] | PBM binding z-score [20]
TCGAGTAGGTTACCACTGGGGCATTCAGCTTTCT | -0.222 | 0.889 | -0.872 | 0.314 | -0.76 | 1.04 | 0.354 | 1.12 | 0.971 | 0.965 | 3.33 | 3.37 | 0.26 | 0.143 | -0.498 | -0.159 | -1.14 | 0.0985 | -0.786 | 0.833
GCTGCTAGGTCAGTTTGGTCAGCTAACGGGTACG | 1.08 | 0.563 | -0.212 | 0.437 | 0.134 | 0.943 | 0.183 | 0.678 | -0.304 | 0.407 | 2.93 | 2 | -0.859 | -0.221 | 0.433 | 0.0587 | -0.275 | 0.504 | -0.322 | 3.1
CCTAGTTGGTCCGGAGGTCACACACCGGATATGA | 3.5 | 3.34 | 2.47 | 3.37 | 0.577 | 3.61 | 2.4 | 3.54 | 1.51 | 3.05 | 0.0727 | 1.77 | -0.285 | 0.613 | 2.74 | 4.13 | 1.54 | 4.43 | 1.45 | 3.47
GCCACTGGGGCATCAGCAGGTTACCATAACTTAA | -0.242 | -0.416 | -0.158 | 0.103 | -1.12 | 1.28 | 1.72 | 1.82 | 0.184 | 0.914 | 4.53 | 4.92 | -0.157 | -0.59 | 0.0359 | -0.0612 | -0.589 | 0.475 | -0.576 | 0.955
ATATGTAGGTTGTCGGGTCATTCAGTTTGCGCAT | 2.12 | 2.15 | 1.45 | 2.65 | 0.953 | 3.6 | 2.89 | 3.27 | 1.09 | 2.63 | 4.37 | 4.47 | 1.87 | 1.67 | 2.56 | 3.63 | 8.53 | 3.15 | 1.78 | 2.08
ATACCAAGTTGATCGTGAGGTCGTTGATACTAAC | 1.48 | 1.03 | 0.823 | 1.31 | 0.171 | 1.22 | 0.148 | 0.229 | 0.0312 | 0.0356 | -0.0424 | -0.015 | 0.231 | 0.701 | 1.02 | 2.78 | 1.61 | 1.78 | 1.04 | 0.897
ACTATTAGTTGACTTGGGGCAACCGATACGACGC | 0.435 | 0.287 | 0.238 | 0.754 | 1.05 | -0.000395 | 0.902 | 0.242 | 0.327 | 0.389 | 0.684 | 0.607 | 1.18 | 1.45 | 0.367 | 0.156 | 0.385 | 0.245 | 0.466 | 0.789
TCTGCTAGGTCAGTAGGTCAGCTAACGAGCTGCC | 1.81 | 1.55 | 0.12 | 1.18 | -0.0966 | 3.55 | 4.84 | 5 | 2.51 | 4.29 | 4.75 | 6.23 | 0.586 | 0.0507 | 0.729 | 1.3 | -0.386 | 2.58 | -1.38 | 3.79
TCGATTAGTTGAAGGGCAACCGACGAGTCCGTTT | 0.259 | 0.194 | -0.152 | 0.106 | -0.503 | 0.295 | -0.114 | 1.19 | 2.74 | 1.85 | 1.72 | 0.195 | 0.000817 | 0.136 | -0.0561 | 0.157 | 0.0884 | 0.128 | 0.353 | 1.2
ATCTCTAGGTAAAGATACTTCAGTGAATGCAAAT | 0.262 | 0.149 | 0.0511 | 0.403 | 0.44 | 0.361 | 0.884 | 0.723 | 0.521 | 0.608 | 1.8 | 1.32 | 1.1 | 1.13 | 0.534 | 0.635 | 0.252 | 0.522 | 0.591 | -0.033
ATCGAAAGATCGACGAGGTGAGTATACACCGTTT | -0.0851 | -0.16 | -0.368 | -0.346 | -0.329 | 0.0246 | 0.902 | -0.253 | 0.289 | 0.00942 | -0.646 | 0.27 | 0.0625 | 0.447 | -0.719 | -0.123 | 0.0422 | 0.105 | -0.0578 | -0.0508
CATACGGGGTCAGCTAGGCCAGAGTAGGGACGGC | 7.18 | 5.6 | 0.0211 | 4.81 | 1.12 | 6.17 | 7.29 | 6.63 | 3.71 | 5.39 | 2.55 | 4.45 | 1.49 | 1.86 | 2.4 | 4.79 | 0.529 | 5.51 | 0.858 | 4.84
TTACCAAGGTGAAGGTCGTTGCTCCCTCTGTAGA | 2.26 | 1.91 | 0.0546 | 1.46 | -0.474 | 2.7 | 2.96 | 4.34 | 2.21 | 3.83 | 2.04 | 3.56 | -0.269 | 0.0241 | 1.17 | 1.46 | 0.225 | 1.65 | -0.269 | 2.39
TCTGCTAGGTCAGTTGATCAGCTAACGAGCTGCC | 0.721 | 0.672 | -0.553 | 0.169 | -0.0241 | 0.983 | 0.167 | 1.28 | 1.07 | 1.27 | 2.51 | 2.27 | 0.428 | -0.296 | -0.547 | 0.199 | -0.78 | 0.424 | -1.32 | 3
